In the library only some 10% were active in any assay of this set; here they are far more common.
SW480 rereplic: DNA re-replication induction in SW480 cells | SW480 DNA re-replication, Hoechst DNA content imaging, 48 h | Potency, µM (highest dose often 46.1 µM), inactives show at the highest dose re-replication activation, most hits filed as activators | hit rate 1.8% among 340,000 | AID 624297; note: % of control where 0% means no effect; nearly all actives have a fitted effect of over 55% in size
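Hoechst fluorescence of nuclei (405 nm excitation, 500-530 nm emission) measured by plate-scanning imager after 48 hr compound exposure at 37 C; re-replication scored as increased number of nuclei with elevated intensity.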
KB-3-1 tox: KB-3-1 parental cell cytotoxicity. KB-3-1 viability, CellTiter-Glo ATP luminescence, 72 h. Potency, µM (highest dose often 46.1 µM), actives largely listed as cytotoxic. hit rate 1.4% among 400,000. AID 1347075; note: % is set by controls: 0 for no effect and ±100 for the full control effect; nearly all actives have a fitted effect of over 60% in size
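Parental KB-3-1 adenocarcinoma cells in phenol-red-free DMEM with 10% FBS were pin-treated with compounds at several concentrations, incubated 72 h at 37 °C, and viability read by CellTiter-Glo luminescence; concentration-effect curves were fitted after normalization.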
RORgamma inh: inhibitors of mouse ROR gamma transcriptional activity; P51450; Drosophila S2 Gal4-RORgamma UAS-luciferase reporter, 20 h; Potency, µM (doses to about 53.6 µM), without a hit: at the top dose activity change, negative = inhibition, usual class: inhibitors; hit rate 5.4% among 310,000; note: % is set by controls: 0 for no effect and ±100 for the full control effect; nearly all actives have a fitted effect of over 60% in size
Target sequence (P51450 whole entry, looked up, the tested form may be a part): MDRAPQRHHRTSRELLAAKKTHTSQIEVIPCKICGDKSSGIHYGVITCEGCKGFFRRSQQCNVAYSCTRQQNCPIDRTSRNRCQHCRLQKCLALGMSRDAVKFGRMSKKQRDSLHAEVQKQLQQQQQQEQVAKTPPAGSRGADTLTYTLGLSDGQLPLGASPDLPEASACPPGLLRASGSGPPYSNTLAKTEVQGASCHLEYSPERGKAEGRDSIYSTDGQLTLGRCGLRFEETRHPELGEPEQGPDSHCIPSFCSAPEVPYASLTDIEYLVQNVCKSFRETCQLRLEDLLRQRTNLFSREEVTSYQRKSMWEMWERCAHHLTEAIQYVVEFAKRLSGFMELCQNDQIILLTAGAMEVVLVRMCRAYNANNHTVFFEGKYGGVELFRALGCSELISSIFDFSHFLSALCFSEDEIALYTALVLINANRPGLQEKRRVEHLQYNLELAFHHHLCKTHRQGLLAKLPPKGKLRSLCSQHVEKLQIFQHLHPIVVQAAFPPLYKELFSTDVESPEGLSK
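Read-out: Photinus luciferase luminescence; inhibitors lower reporter signal. Insect Schneider cells with Gal4-ROR gamma fusion under metallothionein promoter, UAS reporter; 700 uM final copper sulfate induction, 20 hr, ambient temperature.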
KB-V1 cytotox: kills drug-selected multidrug resistant KB-V1 cells; KB-V1 MDR cells viability, CellTiter-Glo, 72 h; Potency, µM (series often up to 46.1 µM), actives largely listed as cytotoxic; hit rate 3.4% among 400,000; note: % is set by controls: 0 for no effect and ±100 for the full control effect; nearly all actives have a fitted effect of over 60% in size
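Luminescent ATP read-out (CellTiter-Glo, 10 min) measures survival of drug-selected KB-V1 MDR cells after 72 h, 37 degrees C compound exposure. Medium: phenol-red-free DMEM, 10% FBS. Values from fitted concentration-response curves.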
MCF10A rereplic: induces DNA re-replication in MCF 10a normal breast cells; MCF 10A DNA re-replication, Hoechst nuclear intensity, 48 h; Potency, µM (top dose mostly 46.1 µM), for the others: at the top dose activity, positive = re-replication, usual class: activators; hit rate 2.9% among 350,000; AID 624296; note: % of control where 0% means no effect; nearly all actives have a fitted effect of over 50% in size
Gal4-VP16 FLuc: inhibits Gal4-VP16 luciferase reporter, ROR gamma counter-screen | Drosophila S2 Gal4-VP16 UAS-luciferase, luminescence, 20 h | Potency, µM (doses to about 53.6 µM), for the others: at the top dose activity, negative = inhibition, usual class: inhibitors | hit rate 3.5% among 310,000;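 note: Gal4-VP16 expression switched on by copper sulfate through the metallothionein promoter; % is set by controls: 0 for no effect and ±100 for the full control effect; nearly all actives have a fitted effect of over 50% in size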
Numbers without * were called inactive; i = inactive; u = inconclusive; x = not tested or not shown; [ ] = another dose, or the depositor's remark. Calls come from the whole dose curve; as a rule, active = well fitted curve in the direction sought with a large enough effect; inconclusive = small, poorly fitted or top-dose-only effect, or another doubt; inactive = no such curve, though single readings can be large; an effect the other way counts as inactive or inconclusive. Potency is the fitted concentration of half-maximal effect.

SMILES	SW480 rereplic	KB-3-1 tox	RORgamma inh	KB-V1 cytotox	MCF10A rereplic	Gal4-VP16 FLuc
CCNC(=O)CN(C1CCCCC1)S(=O)(=O)c1ccc(F)cc1	1%	i	6%	13µM*	3%	-2%
Cc1cc(C)c(NC(=S)NC(NC(=O)c2ccccc2)C(Cl)(Cl)Cl)c(C)c1 (stereo not given)	u	u	20µM*	u	12%	u
C(=N\Nc1nc(-c2ccccc2)cs1)/c1ccncc1	-110%	i	2%	i	-1%	28%
COCC(=O)N1CCC2(CCN(Cc3ccccc3)CC2)CC1	x	x	-15%	x	x	-12%
CSc1nc(C)cc(Nc2c(C)cc(C)cc2C)n1	x	i	x	i	x	x
C/C(=N\NC(N)=S)c1ccc2c(c1)OCCO2	-9%	u	5µM*	u	0%	u
Cc1cccc(-n2c(O)c(/C=N/NC(=O)c3ccccc3Cl)c3ccccc3c2=O)n1	u	u	6.3µM*	i	16%	4.5µM*
CC(=O)c1cccc(NC(=O)c2ccc(-c3ccccc3[N+](=O)[O-])o2)c1	-2%	i	u	u	18µM*	7.1µM*
COc1c(O)ccc(/C=N\NC(=O)c2ccc3c(c2)OCO3)c1[N+](=O)[O-]	-7%	i	10µM*	i	-6%	u
COc1ccc(-c2nc(CSCC(=O)NCCc3ccccc3)c(C)o2)cc1	x	u	x	i	x	x
CCOC(=O)C(Cc1nc(OCc2ccccc2)cc(OCc2ccccc2)n1)=NO	12%	21µM*	x	13µM*	21µM*	x
CCCS(=O)(=O)N1CCCC(c2nc(-c3cccc(OC)c3)no2)C1 (stereo not given)	2%	i	23%	12µM*	-3%	10%
Cc1cc2nc3c(=O)[nH]c(=O)nc-3n(C)c2cc1C=O	x	x	10µM*	x	x	2%
O=c1[nH]c(-c2ccccn2)nc2ccccc12	u	u	4µM*	i	u	7.1µM*
CC(=O)c1ccc(NC(=O)CN(C)S(=O)(=O)c2cccc3nsnc23)cc1	x	i	x	i	x	x
CNC(=O)C1CCC(Cn2c(=O)c3sccc3n(CC(=O)NCc3cccc(OC)c3)c2=O)CC1 (stereo not given)	x	i	x	i	x	x
Cc1cccc(-n2c3nc(=O)[nH]c(=O)c-3cc3cc([N+](=O)[O-])ccc32)c1	u	u	u	16µM*	u	u
CC(C)C(C)(C#N)NC(=O)CSc1nnc(-c2ccncc2)n1Cc1ccccc1 (stereo not given)	2%	i	8%	i	3%	-6%
CSCC[C@H]1COC[C@@H](Cc2ccccc2)N1c1ccccc1	x	i	x	i	x	x
COc1ccc(/C=C/C(=O)Oc2cc(O)cc(O)c2)cc1	-1%	i	-16%	i	u	u
CC(Sc1nnc2ccccn12)C(=O)Nc1ccc(Cl)cn1 (stereo not given)	-2%	i	23%	i	-10%	0%
CC(=O)N(Cc1c(C)nn(-c2ccccc2)c1Cl)c1ccc(Cl)cc1	-5%	i	7%	u	14%	6%
COc1cc(/C=N/NC(=O)c2ccccc2O)ccc1OCC(=O)Nc1ccccc1	-5%	i	u	i	u	u
CN1CCN(C(=S)NC(=O)c2ccc(-c3ccccc3)cc2)CC1	u	i	0.089µM*	i	0%	0.56µM*
CNC(=S)N/N=C/c1ccc(N(C)C)cc1	0%	u	1.6µM*	i	u	7.1µM*
SMILES	SW480 rereplic	KB-3-1 tox	RORgamma inh	KB-V1 cytotox	MCF10A rereplic	Gal4-VP16 FLuc
COc1ccc(-c2oc3ncn4nc(COc5ccc(Cl)cc5)nc4c3c2-c2ccc(OC)cc2)cc1	x	i	x	i	x	x
CCOC(=O)C1=CCCN(S(=O)(=O)c2ccc(C)cc2)C1	x	i	x	i	x	x
COc1ccc(C#Cc2cnc3c(c2)C(=O)N([C@H](C)CO)C[C@@H](C)[C@H](CN(C)C(=O)CN(C)C)O3)cc1	x	i	x	i	x	x
CC(C)NC(=O)N1CCN(S(=O)(=O)c2ccc3c(ccn3C)c2)CC1	x	i	x	i	x	x
COc1cc(C(=O)NN=Cc2ccc(N(C)C)cc2)cc(OC)c1OC	x	1.5µM*	x	3.7µM*	x	x
COc1ccc(CCNC(=O)CN(C2CCCCC2)S(C)(=O)=O)cc1OC	29%	i	-24%	u	3%	-9%
NC(=S)N/N=C1\CC(n2nnnc2-c2ccccc2)C2COC1O2 (stereo not given)	5%	i	u	i	2%	u
CCc1ccc2oc(C(=O)Nc3ccccc3OC)cc(=O)c2c1	x	i	x	i	x	x
Cc1ccc(C(=O)NC(=S)NCc2cccnc2)cc1C	2%	i	13µM*	u	13%	u
CCCn1c(SCC(=O)N(C)C2CCS(=O)(=O)C2)nc2sc3c(c2c1=O)CCC3 (stereo not given)	18µM*	i	x	23µM*	11%	x
O=C1CC(c2ccccc2)Cc2[nH]c(=O)c(-c3nc(-c4ccc(F)cc4)cs3)cc21 (stereo not given)	x	4.6µM*	x	i	x	x
CC1CCN(c2nc3ccc(C(=O)NCCCN4CCCCC4C)cc3s2)CC1 (stereo not given)	21µM*	i	24%	i	26%	-7%
O=C(COc1ccccc1Cl)Nc1ccc2[nH]c(=O)[nH]c2c1	-7%	1.5µM*	x	0.52µM*	0%	x
CCn1nc(C)cc1C(=O)Sc1cccc(Cl)c1	0%	i	u	i	23µM*	u
COc1ccc(CN(C)c2ncnc3sccc23)c(OC)c1OC	u	8.2µM*	37%	4.6µM*	u	-4%
COc1ccc(C(=O)N/N=C/c2ccc(OC)c(CSc3ccccn3)c2)cc1	-5%	i	u	i	14%	u
O=C(c1coc2ccc(O)c(CN3CCOCC3)c12)C1CC1	-7%	i	-2%	i	0%	3%
CCOC(=O)/C=C/c1ccc2c(c1)S(=O)(=O)N(C1CCCC1)[C@H]2CC(=O)OCC	x	i	x	u	x	x
N/C(=N\c1nc2ccccc2o1)NC(=O)c1ccc([N+](=O)[O-])cc1	-1%	i	-24%	i	0%	-4%
O=C(N/N=C\c1cn(-c2ccccc2)nc1-c1ccccc1)c1ccc(Br)o1	u	u	1.4µM*	u	u	4µM*

Screening data: PubChem, National Center for Advancing Translational Sciences (NCATS)
